HT1080 IDH1KD tx: qHTS for induction of synthetic lethality in tumor cells producing 2HG: qHTS for the HT-1080-IDH1KD cell line. HT-1080 IDH1 knockdown viability, ATP luminescence, 48 h. Potency, µM (doses to about 46.1 µM), for inactives: top-dose activity, negative = toxicity, actives largely listed as cytotoxic. 360,000 compounds, 2% hits. AID 686971, 2013;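 note: 0% = DMSO wells and -100% = cell-free medium wells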
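Assay cells: HT-1080 with IDH1 knockdown, 750 per well, RPMI/5% FBS. Exposure: 48 h at 37 °C following 2 h pre-incubation. Read: CellTiter-Glo luminescence; fitted concentration-response, curve class assigned.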
KB-3-1 tox: qHTS assay for MDR1-selective chemotherapeutics: Primary screen using the parental adenocarcinoma cell KB-3-1; KB-3-1 viability, CellTiter-Glo ATP luminescence, 72 h; Potency, µM (doses to about 46.1 µM), usual class: cytotoxic; 400,000 compounds, 1.4% hits; AID 1347075, 2019; note: % is set by controls: 0 for no effect and ±100 for the full control effect; nearly all actives have a fitted effect of over 60% in size
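Luminescent ATP read-out (CellTiter-Glo) measures survival of drug-naive KB-3-1 cells after 72 h compound exposure at 37 °C. Titration series was screened from lowest to highest concentration, with DMSO vehicle plates as background controls.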
SW480 rereplic: A quantitative high throughput screen for small molecules that induce DNA re-replication in SW480 colon adenocarcinoma cells; SW480 DNA re-replication, Hoechst DNA content imaging, 48 h; 340,000 compounds, 1.8% hits; Potency, µM (top dose mostly 46.1 µM), without a hit: top-dose re-replication activation, actives largely listed as activators; note: % of control where 0% means no effect; nearly all actives have a fitted effect of over 55% in size
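Cells (250 per well) received 23 nL compound or DMSO by pin tool and were kept 48 hr at 37 C, 5% CO2. Nuclei were then stained with Hoechst for 40 min and scanned for DNA content.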
MCF10A rerep: A quantitative high throughput screen for small molecules that induce DNA re-replication in MCF 10a normal breast cells | Potency, µM (titrated, usually from 46.1 µM), inactives show at the top dose activity, positive = re-replication, most hits filed as activators | 350,000 compounds, 2.9% hits | MCF 10A DNA re-replication, Hoechst nuclear intensity, 48 h; note: % of control where 0% means no effect; nearly all actives have a fitted effect of over 50% in size
KB-V1 MDR tox: qHTS assay for MDR1-selective chemotherapeutics: Primary screen using the drug-selected MDR subline cells KB-V1. KB-V1 MDR cells viability, CellTiter-Glo, 72 h. Potency, µM (titrated, usually from 46.1 µM), actives largely listed as cytotoxic. 400,000 compounds, 3.4% hits. AID 1347076, 2019; note: % is set by controls: 0 for no effect and ±100 for the full control effect; nearly all actives have a fitted effect of over 60% in size
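KB-V1 cells (P-gp-expressing MDR subline of KB-3-1) in phenol-red-free DMEM with 10% FBS were exposed to library compounds over a concentration series for 72 h at 37 degrees C. Viability read by CellTiter-Glo luminescence; concentration-effect curves fitted after normalization.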
HT1080-NT tox: qHTS for induction of synthetic lethality in tumor cells producing 2HG: qHTS for the HT-1080-NT fibrosarcoma cell line; HT-1080-NT fibrosarcoma viability, CellTiter-Glo ATP luminescence, 48 h; Potency, µM (top dose mostly 46.1 µM), inactives show at the highest dose activity, negative = less viability, most hits filed as cytotoxic; 360,000 compounds, 1.6% hits; AID 686970, 2013;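 note: NT is the 2HG producing partner of a matched IDH1 knockdown line; 0% = DMSO-treated cells and -100% = media-only wells without cells; nearly all actives have a fitted effect of over 55% in size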
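Read-out is CellTiter-Glo luminescence after 10 minutes at room temperature, following 48 hours' compound treatment of HT-1080-NT cells (750 cells/well, RPMI, 5% FBS, 37 degrees C).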
Starred values were filed as active, the others as inactive; i = inactive; u = inconclusive; x = not tested or not shown; [ ] = dose if it differs, or a comment. An excerpt weighted towards active compounds, which were near 7.9% of everything screened. Calls come from the whole dose curve; as a rule, active = well fitted curve in the direction sought with a large enough effect; inconclusive = small, poorly fitted or top-dose-only effect, or another doubt; inactive = no such curve, though single readings can be large; an effect the other way counts as inactive or inconclusive. Potency is the fitted concentration of half-maximal effect.

SMILES | HT1080 IDH1KD tx | KB-3-1 tox | SW480 rereplic | MCF10A rerep | KB-V1 MDR tox | HT1080-NT tox
CCN1CCN(c2ccc(NC(=O)c3ccc(F)cc3)cc2Cl)CC1 | 7.7% | u | 18.2% | u | i | 17.0%
COc1ccc(CCNC(=O)C2CC(=O)N(c3ccc(C(C)(C)C)cc3)C2)cc1OC (stereo not given) | 0.4% | i | -1.8% | 0.581µM* | i | -1.2%
Cc1noc(C)c1CCC(=O)Nc1c(C(C)C)cccc1C(C)C | -1.0% | i | -2.4% | -3.8% | 14.6µM* | 0.4%
CC(C)(C)OC(=O)NCCCCCNC(=O)c1[nH]cnc1C(=O)N[C@@H](Cc1ccccc1)C(=O)OCc1ccccc1 | -0.2% | u | u | 13µM* | i | u
CC(=O)Nc1nnc(-c2ccco2)o1 | 13.4% | i | 0.9% | -2.1% | i | 18.9%
CN(Cc1ccccc1F)c1nc(-c2cccs2)nc2ccccc12 | -14.2% | i | u | 13µM* | u | -16.1%
Brc1cccc(-c2nnc3sc(CN4CCC5(CC4)OCCO5)cn23)c1 | 0.5% | i | -5.8% | 22.6% | 20.6µM* | 3.3%
COCCNC(=O)C(c1ccncc1)N(C(=O)Cn1nnc2ccccc21)c1ccc(OC)cc1 (stereo not given) | 5.0% | i | 2.1% | -0.9% | i | 7.8%
O=C(CSCc1ccc(F)cc1)N1CCN(c2ccccc2)CC1 | -9.2% | i | 7.1% | 10.0% | u | 4.0%
Cn1nc(C(=O)Nc2nc(-c3ccccn3)cs2)c2ccccc2c1=O | -10.6% | i | 1.2% | 15.8% | 1.3µM* | 0.2%
COCc1c(C(=O)OCC(=O)c2c(N)n(CC(C)C)c(=O)n(C)c2=O)oc2ccccc12 | -1.1% | u | 0.8% | u | i | -10.7%
COc1cccc(O)c1CN1CCC(C(=O)Nc2ccc(Oc3cccnc3)cc2)CC1 | -28.9% | x | 5.9% | 15.9% | x | -15.2%
CCCSc1cc(N2CCCC2)nc(-c2ccccc2)n1 | 8.9% | i | -3.8% | 18.4% | i | 9.8%
COc1ccc(N2C(=O)C3C(C2=O)C(C(=O)c2ccc(Cl)cc2)N2CCCC32)cc1 (stereo not given) | 18.4µM* | i | 8.2µM* | 14.6µM* | i | 13µM*
COc1ccccc1-c1cc(C(=O)N/N=C/c2cccs2)c2ccccc2n1 | u | u | 6.9% | 14.1µM* | i | -28.2%
Oc1cc2c(cc1O)C(c1ccccc1)CNCC2 (stereo not given) | -22.6% | i | 11.8% | -16.6% | i | -29.8%
Cc1cc(NC(=O)/C=C/c2ccc(Cl)cc2)no1 | -2.6% | i | 6.51µM* | 9.0% | i | -1.8%
Cc1cc(Cl)c(OCCn2ccnc2)c(Br)c1 | -28.7% | i | -24.7% | 4.61µM* | u | -23.8%
COc1cc2c(cc1OC)C1=C(C#N)CCC(=O)N1CC2 | -3.4% | 16.4µM* | -6.7% | 1.8% | 4.61µM* | -16.3%
COc1cc(CC(=O)NCc2ccc3c(c2)OCO3)cc(OC)c1OC | 8.2% | u | -5.8%[9.22 µM] | -10.5% | i | 13.4%
c1ccc(-c2ccc(OCCCNC3CCCC3)cc2)cc1 | 18.4µM* | u | u | 6.51µM* | i | 14.6µM*
COc1ccc(Cl)cc1NC(=S)NN1CCOCC1 | 1.2% | i | -9.5% | -2.4% | i | -4.8%
COC(=O)[C@@]12C[C@@H](CC(=O)N3CCN(C(=O)C4CC4)CC3)C(=O)N(Cc3cccc4ccccc34)C1=CCC(C)(C)C2 | u | i | x | x | u | u
COc1cc(NC(=O)Nc2nc(C(N)Cc3ccc(C(F)(F)F)cc3)cs2)cc(OC)c1OC (stereo not given) | 18.4µM* | u | x | x | i | 20.6µM*
Cc1cc(C(=O)N2CCN(Cc3ccc4c(c3)OCO4)CC2)cs1 | -2.8% | i | -5.9% | u | 14.6µM* | 12.4%
SMILES | HT1080 IDH1KD tx | KB-3-1 tox | SW480 rereplic | MCF10A rerep | KB-V1 MDR tox | HT1080-NT tox
COc1ccc(/C=C2/SC(=O)N(CCNC(=O)C3COc4ccccc4O3)C2=O)cc1 (stereo not given) | 4.0% | i | -4.1% | -0.2% | u | -1.4%
C[C@@H]1C[C@H](O)c2cc(Cl)ccc2N1 | -4.7% | i | -3.6% | 5.8% | i | -8.2%
COCCCNCCC(CCC(C)C)c1ccc2c(c1)OCO2 (stereo not given) | 14.6µM* | u | 1.3% | 0.9% | u | 20.6µM*
O=C(CCCN1C(=O)/C(=C\c2ccccc2)SC1=S)N1CCOCC1 | u | x | u | u | x | 6.3%
CCOC(=O)c1sc2nc(C)n(CC(=O)Nc3cccc(Cl)c3)c(=O)c2c1C | x | i | x | x | i | x
Cc1cccc(C)c1OCC(O)CN1CCN(C(=O)c2ccccc2)CC1 (stereo not given) | 5.3% | i | x | x | i | 2.8%
COc1ccc(-n2nc(C(=O)NCC(=O)N3CCCCC3)c3ccccc3c2=O)c(OC)c1 | -3.0% | i | -0.4% | -12.0% | i | -2.0%
CCN(CC)S(=O)(=O)c1ccc(N2CCCC2)c(NS(=O)(=O)c2ccc(OC)cc2)c1 | -0.3% | i | u | -6.6% | 4.11µM* | -2.2%
CCOc1ccc(/C=C2\SC(=O)N(CCNC(=O)C3COc4ccccc4O3)C2=O)cc1OC (stereo not given) | -3.7% | i | -3.2% | u | 16.4µM* | -4.2%
CCc1ccc(-c2cc(C)no2)cc1S(=O)(=O)NCc1ccccc1OC | -4.5% | i | 1.7% | -15.8% | i | -12.4%
CCOC(=O)c1ccc(NC(=O)NCCN2CCCCC2)cc1 | -2.0% | 16.4µM* | -4.0% | u | i | 6.9%
Oc1ccc(/C=N/NC(=S)N/N=C/c2ccc(O)cc2)cc1 | u | i | 21.3% | u | i | u
O=S(=O)(CCNCc1cccs1)c1ccc(Cl)cc1 | 8.6% | i | -9.0% | 0.9% | i | -8.1%
N#Cc1c(N2CCSCC2)nsc1-c1ccccc1Cl | u | 3.66µM* | u | u | 4.61µM* | -24.5%
CCCCN(C(=O)c1cccc(S(=O)(=O)N2CC(C)OC(C)C2)c1)c1c(N)n(CCCC)c(=O)[nH]c1=O (stereo not given) | 17.0% | i | -2.1% | 1.8% | i | 0.0%
COc1cccc(/C=N/NC(=O)C(=O)Nc2ccccc2OC(F)(F)C(F)F)c1O | u | 9.2µM* | u | u | u | u
COc1ccc(/C=C2/N=C(SCC(=O)Nc3cc(C)on3)N(c3ccccc3)C2=O)cc1 | -8.3% | i | 1.9% | 20.6µM* | i | 2.4%

Screens as filed in PubChem BioAssay.
